Measured values taken from paper PMC7862700, “An all-to-all approach to the identification of sequence-specific readers for epigenetic DNA modifications on cytosine”.

Key:
Test in all cases: DAPPL (digital affinity profiling via proximity ligation, sequencing); 10 mM Tris-HCl pH 7.5, 50 mM NaCl, 1 mM DTT, 4% glycerol, room temperature, 30 min; GST-TFs on glutathione beads, 16-mer random dsDNA library, 0.1% formaldehyde crosslink after washing; high values mean tight binding
FLI1 = target: T1, FLI1 (Homo sapiens, UniProt Q01543 1-452); details: protein: recombinant; tags: N-terminal GST; dsDNA, one strand shown
T1 sequence: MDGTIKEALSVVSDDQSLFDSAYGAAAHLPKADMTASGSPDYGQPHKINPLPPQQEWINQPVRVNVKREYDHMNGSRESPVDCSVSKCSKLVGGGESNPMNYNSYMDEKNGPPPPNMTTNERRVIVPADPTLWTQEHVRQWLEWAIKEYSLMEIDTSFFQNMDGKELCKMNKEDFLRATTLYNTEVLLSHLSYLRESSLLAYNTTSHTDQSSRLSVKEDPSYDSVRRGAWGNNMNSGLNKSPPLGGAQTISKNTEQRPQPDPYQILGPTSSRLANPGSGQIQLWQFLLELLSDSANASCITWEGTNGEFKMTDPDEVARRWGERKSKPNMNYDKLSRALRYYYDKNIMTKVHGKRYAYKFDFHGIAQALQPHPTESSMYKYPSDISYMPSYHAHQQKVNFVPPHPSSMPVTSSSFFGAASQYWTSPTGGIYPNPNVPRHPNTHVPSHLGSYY
In short: (§1)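 Beads coated with glutathione captured GST-fused human transcription factors that had been expressed in yeast, and the factors were then given DNA barcodes and pooled with a tag-only sample. The pools were incubated with 200 nmole of a random double-stranded 16-mer DNA library in Tris/NaCl/DTT/glycerol buffer for 30 min at room temperature, washed, crosslinked with 0.1% formaldehyde and proximity-ligated with BsaI/T4 ligase at 37 °C for 1 h. PCR amplification and Illumina NextSeq500 sequencing came last. Binding signal is each hexamer's read frequency for a factor divided by its frequency for the tag-only sample.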

ELK1 = target: T2, ELK1 (Homo sapiens, UniProt P19419 1-428); details: protein: recombinant; tags: N-terminal GST; dsDNA, one strand shown
T2 sequence: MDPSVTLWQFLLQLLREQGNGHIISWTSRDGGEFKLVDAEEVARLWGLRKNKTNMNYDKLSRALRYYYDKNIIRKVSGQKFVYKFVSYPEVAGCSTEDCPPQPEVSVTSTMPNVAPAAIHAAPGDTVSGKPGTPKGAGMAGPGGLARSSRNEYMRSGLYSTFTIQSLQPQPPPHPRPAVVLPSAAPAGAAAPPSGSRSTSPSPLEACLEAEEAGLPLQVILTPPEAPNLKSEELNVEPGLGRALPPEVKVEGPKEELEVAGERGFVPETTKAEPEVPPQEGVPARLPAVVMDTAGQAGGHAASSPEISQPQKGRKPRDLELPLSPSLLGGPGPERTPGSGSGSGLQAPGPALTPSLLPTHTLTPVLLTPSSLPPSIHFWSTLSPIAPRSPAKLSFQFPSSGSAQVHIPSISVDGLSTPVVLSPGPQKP
In short: as §1

GABPA = target: T3, GABPA (Homo sapiens, UniProt Q06546 1-454); details: protein: recombinant; tags: N-terminal GST; dsDNA, one strand shown
T3 sequence: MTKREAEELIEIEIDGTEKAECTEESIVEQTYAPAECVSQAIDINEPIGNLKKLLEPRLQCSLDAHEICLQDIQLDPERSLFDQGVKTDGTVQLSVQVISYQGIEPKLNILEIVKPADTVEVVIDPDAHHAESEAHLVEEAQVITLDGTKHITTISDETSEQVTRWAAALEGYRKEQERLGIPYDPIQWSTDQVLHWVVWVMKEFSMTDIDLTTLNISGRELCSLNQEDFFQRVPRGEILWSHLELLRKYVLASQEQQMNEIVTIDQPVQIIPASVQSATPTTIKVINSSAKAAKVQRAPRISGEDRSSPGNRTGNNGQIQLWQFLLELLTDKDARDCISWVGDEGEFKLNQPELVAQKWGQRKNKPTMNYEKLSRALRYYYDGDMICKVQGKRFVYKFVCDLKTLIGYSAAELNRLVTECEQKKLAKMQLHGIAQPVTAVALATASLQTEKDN
In short: as §1

ERG = target: T4, ERG (Homo sapiens, UniProt P11308 1-479); details: protein: recombinant; tags: N-terminal GST; dsDNA, one strand shown
T4 sequence: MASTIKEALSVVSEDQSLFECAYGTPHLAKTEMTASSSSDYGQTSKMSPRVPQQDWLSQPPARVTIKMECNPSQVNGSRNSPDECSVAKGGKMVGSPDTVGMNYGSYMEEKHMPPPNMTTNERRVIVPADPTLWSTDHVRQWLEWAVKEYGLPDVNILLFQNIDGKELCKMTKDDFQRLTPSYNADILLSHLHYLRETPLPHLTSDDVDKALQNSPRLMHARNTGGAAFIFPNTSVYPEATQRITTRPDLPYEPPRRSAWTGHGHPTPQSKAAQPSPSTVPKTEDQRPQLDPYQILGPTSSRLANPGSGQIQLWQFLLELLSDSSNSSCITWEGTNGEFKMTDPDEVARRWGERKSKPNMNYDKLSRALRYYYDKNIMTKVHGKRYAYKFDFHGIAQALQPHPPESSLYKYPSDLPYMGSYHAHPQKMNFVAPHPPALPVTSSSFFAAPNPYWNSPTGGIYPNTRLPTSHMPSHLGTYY
In short: as §1

ELF1 = ELF1 (Homo sapiens, UniProt P32519 1-619); details: protein: recombinant; tags: N-terminal GST; dsDNA, one strand shown
ELF1, sequence (P32519 whole entry): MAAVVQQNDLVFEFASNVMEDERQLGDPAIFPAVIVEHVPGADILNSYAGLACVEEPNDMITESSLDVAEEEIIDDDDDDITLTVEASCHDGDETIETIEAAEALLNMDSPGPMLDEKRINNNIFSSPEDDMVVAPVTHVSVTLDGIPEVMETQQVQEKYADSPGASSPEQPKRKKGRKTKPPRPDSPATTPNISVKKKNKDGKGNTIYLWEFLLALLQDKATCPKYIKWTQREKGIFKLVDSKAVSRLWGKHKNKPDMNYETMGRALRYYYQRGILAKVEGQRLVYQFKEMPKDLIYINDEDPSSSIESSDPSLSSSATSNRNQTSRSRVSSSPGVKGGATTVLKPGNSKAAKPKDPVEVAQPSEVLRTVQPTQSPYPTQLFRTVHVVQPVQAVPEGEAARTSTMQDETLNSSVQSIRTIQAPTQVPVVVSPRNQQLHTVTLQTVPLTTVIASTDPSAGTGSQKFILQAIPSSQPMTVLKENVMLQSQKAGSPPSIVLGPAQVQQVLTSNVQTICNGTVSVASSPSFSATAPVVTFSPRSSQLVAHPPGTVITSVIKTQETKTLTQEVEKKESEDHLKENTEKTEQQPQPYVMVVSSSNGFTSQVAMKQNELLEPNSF
In short: as §1

EHF = target: T5, EHF (Homo sapiens, UniProt Q9NZC4 1-300); details: protein: recombinant; tags: N-terminal GST; dsDNA, one strand shown
T5 sequence: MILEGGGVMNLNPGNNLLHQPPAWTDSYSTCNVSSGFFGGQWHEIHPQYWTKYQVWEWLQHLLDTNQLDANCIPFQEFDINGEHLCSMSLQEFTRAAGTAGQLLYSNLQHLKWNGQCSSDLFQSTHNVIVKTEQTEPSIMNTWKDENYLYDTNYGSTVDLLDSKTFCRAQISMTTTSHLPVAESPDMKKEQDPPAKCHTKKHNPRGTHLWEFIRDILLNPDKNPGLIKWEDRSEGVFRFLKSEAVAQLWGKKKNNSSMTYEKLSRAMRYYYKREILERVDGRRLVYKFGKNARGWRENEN
In short: as §1

SPI1 = SPI1 (Homo sapiens, UniProt P17947 1-270); details: protein: recombinant; tags: N-terminal GST; dsDNA, one strand shown
In short: as §1

SPIB = SPIB (Homo sapiens, UniProt Q01892 1-262); details: protein: recombinant; tags: N-terminal GST; dsDNA, one strand shown
SPIB, sequence (Q01892 whole entry): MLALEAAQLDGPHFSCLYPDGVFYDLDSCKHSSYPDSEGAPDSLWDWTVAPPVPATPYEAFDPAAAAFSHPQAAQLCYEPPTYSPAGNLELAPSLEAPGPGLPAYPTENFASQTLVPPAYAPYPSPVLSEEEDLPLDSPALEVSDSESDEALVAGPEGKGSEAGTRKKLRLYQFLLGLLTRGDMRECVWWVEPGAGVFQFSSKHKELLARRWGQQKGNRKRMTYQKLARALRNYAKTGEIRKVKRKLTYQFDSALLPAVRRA
In short: as §1

ELK3 = target: T6, ELK3 (Homo sapiens, UniProt P41970 1-407); details: protein: recombinant; tags: N-terminal GST; dsDNA, one strand shown
T6 sequence: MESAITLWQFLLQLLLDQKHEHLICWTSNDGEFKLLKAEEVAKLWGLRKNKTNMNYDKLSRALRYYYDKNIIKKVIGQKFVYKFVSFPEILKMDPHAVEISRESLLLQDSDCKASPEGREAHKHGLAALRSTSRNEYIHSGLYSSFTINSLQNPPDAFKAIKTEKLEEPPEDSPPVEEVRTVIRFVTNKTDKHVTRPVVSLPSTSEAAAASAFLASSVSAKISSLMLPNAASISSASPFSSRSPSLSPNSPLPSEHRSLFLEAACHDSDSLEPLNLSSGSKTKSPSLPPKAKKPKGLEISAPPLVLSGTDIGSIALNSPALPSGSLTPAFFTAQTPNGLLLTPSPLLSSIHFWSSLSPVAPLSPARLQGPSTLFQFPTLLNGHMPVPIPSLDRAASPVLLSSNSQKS
In short: as §1

FEV = target: T7, FEV (Homo sapiens, UniProt Q99581 1-238); details: protein: recombinant; tags: N-terminal GST; dsDNA, one strand shown
T7 sequence: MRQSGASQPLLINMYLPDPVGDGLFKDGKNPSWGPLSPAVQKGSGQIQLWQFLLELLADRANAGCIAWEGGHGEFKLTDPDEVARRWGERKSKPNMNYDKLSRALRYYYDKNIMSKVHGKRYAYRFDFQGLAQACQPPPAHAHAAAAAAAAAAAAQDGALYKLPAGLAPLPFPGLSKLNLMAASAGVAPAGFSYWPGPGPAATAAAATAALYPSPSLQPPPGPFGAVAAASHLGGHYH
In short: as §1

ETV5 = ETV5 (Homo sapiens, UniProt P41161 1-510); details: protein: recombinant; tags: N-terminal GST; dsDNA, one strand shown
ETV5, sequence (P41161 whole entry): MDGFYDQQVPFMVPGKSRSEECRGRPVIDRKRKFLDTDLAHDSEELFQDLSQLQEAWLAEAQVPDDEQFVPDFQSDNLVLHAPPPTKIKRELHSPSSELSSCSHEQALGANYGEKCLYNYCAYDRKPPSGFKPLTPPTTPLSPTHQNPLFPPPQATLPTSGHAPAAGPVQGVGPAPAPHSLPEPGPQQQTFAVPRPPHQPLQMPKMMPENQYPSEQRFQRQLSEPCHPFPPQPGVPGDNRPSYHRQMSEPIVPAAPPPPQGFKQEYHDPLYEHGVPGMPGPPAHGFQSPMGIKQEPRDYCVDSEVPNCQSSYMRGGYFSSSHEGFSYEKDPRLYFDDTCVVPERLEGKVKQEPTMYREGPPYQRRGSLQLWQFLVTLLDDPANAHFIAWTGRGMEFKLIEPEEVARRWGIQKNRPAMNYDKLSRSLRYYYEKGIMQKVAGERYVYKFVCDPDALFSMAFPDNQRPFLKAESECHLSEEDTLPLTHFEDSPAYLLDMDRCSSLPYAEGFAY
In short: as §1

HSF1 = HSF1 (Homo sapiens, UniProt Q00613 1-529); details: protein: recombinant; tags: N-terminal GST; chain copies: 3; dsDNA, one strand shown
HSF1, sequence (Q00613 whole entry): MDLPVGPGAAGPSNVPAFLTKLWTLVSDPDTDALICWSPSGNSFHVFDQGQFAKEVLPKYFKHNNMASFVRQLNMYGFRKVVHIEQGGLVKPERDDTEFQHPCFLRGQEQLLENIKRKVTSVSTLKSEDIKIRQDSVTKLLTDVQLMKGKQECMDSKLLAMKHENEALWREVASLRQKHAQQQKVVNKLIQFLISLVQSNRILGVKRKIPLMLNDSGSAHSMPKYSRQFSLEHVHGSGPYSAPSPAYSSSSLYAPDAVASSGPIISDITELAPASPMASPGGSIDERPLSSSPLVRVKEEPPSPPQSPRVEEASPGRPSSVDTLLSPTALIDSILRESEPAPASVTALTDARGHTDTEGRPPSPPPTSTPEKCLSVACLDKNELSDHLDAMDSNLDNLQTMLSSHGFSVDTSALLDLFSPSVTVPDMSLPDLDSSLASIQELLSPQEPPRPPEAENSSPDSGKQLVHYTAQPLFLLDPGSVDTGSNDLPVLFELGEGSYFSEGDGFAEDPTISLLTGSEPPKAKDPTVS
In short: as §1

SPIC = target: T8, SPIC (Homo sapiens, UniProt Q8N5J4 1-248); details: protein: recombinant; tags: N-terminal GST; dsDNA, one strand shown
T8 sequence: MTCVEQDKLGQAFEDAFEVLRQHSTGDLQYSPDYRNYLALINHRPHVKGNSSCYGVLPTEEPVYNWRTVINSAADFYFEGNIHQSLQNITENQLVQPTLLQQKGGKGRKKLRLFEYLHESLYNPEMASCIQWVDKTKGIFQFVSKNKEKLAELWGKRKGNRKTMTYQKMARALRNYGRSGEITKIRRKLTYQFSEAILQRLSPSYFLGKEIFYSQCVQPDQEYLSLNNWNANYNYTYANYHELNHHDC
In short: as §1

ELF4 = ELF4 (Homo sapiens, UniProt Q99607 1-663); details: protein: recombinant; tags: N-terminal GST; dsDNA, one strand shown
ELF4, sequence (Q99607 whole entry): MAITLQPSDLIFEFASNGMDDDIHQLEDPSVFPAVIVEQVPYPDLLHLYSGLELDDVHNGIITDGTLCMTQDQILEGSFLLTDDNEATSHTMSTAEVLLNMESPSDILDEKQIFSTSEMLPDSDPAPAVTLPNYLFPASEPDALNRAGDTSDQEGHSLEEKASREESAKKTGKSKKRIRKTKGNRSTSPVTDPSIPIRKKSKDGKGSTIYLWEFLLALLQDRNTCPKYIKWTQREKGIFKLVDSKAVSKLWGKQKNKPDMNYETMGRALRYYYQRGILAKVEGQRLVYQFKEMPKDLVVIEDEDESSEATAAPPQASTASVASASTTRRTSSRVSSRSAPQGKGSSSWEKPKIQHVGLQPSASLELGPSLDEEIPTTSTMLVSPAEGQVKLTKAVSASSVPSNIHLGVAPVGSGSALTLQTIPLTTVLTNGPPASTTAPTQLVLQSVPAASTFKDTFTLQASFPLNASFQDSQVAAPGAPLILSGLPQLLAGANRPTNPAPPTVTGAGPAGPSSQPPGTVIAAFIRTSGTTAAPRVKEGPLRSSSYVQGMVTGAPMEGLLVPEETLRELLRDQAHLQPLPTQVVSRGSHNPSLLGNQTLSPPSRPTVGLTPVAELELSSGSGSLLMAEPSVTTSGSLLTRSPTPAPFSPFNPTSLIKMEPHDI
In short: as §1

ELK4 = target: T9, ELK4 (Homo sapiens, UniProt P28324-2 1-405); details: protein: recombinant; tags: N-terminal GST; dsDNA, one strand shown
T9 sequence: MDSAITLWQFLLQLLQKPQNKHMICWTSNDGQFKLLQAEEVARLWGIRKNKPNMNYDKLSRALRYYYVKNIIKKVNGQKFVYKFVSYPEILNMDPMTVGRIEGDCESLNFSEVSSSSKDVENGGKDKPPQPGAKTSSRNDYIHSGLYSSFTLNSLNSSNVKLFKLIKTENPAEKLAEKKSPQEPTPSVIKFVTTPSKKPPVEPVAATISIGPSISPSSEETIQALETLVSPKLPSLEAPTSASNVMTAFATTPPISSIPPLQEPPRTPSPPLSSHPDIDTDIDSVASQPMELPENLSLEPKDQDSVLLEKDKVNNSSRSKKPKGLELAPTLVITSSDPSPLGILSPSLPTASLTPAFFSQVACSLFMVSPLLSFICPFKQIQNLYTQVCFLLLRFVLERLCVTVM
In short: as §1

ETV2 = target: T10, ETV2 (Homo sapiens, UniProt O00321 1-342); details: protein: recombinant; tags: N-terminal GST; dsDNA, one strand shown
T10 sequence: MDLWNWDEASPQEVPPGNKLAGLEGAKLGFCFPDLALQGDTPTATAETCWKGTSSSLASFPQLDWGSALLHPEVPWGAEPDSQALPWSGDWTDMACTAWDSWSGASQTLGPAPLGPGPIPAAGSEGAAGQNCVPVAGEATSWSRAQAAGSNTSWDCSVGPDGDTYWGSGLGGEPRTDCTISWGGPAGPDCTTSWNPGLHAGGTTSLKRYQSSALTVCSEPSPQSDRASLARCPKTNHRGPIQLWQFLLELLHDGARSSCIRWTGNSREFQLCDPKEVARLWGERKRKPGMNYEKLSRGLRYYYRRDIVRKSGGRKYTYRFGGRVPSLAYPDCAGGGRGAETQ
In short: as §1

ELF3 = target: T11, ELF3 (Homo sapiens, UniProt P78545 1-371); details: protein: recombinant; tags: N-terminal GST; dsDNA, one strand shown
T11 sequence: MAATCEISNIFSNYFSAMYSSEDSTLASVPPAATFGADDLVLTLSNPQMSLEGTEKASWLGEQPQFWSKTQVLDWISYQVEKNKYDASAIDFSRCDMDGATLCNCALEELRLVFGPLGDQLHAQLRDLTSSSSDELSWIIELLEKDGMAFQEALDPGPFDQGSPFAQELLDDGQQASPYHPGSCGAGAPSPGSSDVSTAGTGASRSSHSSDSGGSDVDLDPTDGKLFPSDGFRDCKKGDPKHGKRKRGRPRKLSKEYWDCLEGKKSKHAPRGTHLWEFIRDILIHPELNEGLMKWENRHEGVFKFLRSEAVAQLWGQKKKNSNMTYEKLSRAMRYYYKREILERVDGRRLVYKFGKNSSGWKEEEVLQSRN
In short: as §1

CRX = CRX (Homo sapiens, UniProt O43186 1-299); details: protein: recombinant; tags: N-terminal GST; dsDNA, one strand shown
CRX, sequence (O43186 whole entry): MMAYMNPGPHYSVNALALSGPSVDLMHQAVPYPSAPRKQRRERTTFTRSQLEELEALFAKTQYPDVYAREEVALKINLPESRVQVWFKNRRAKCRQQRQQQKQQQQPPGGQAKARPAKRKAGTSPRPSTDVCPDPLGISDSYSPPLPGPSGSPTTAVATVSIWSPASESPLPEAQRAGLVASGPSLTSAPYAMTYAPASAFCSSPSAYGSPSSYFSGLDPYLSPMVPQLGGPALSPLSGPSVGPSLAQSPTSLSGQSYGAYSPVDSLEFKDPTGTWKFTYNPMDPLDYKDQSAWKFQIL
In short: as §1

ETV1 = ETV1 (Homo sapiens, UniProt P50549 1-477); details: protein: recombinant; tags: N-terminal GST; dsDNA, one strand shown
ETV1, sequence (P50549 whole entry): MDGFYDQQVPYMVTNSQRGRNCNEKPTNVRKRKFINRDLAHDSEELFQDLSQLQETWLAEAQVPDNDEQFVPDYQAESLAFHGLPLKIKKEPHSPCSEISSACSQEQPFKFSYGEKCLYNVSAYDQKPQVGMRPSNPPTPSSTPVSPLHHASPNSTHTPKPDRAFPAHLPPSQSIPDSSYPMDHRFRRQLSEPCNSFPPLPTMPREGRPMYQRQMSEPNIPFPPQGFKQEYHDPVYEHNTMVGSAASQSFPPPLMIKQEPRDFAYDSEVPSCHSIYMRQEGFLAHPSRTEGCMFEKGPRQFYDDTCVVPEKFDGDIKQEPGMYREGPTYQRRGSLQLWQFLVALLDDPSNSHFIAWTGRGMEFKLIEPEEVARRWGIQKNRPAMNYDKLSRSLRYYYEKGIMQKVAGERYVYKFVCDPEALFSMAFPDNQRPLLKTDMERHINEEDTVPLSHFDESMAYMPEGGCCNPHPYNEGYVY
In short: as §1

CTCGGC was tested, and the binding signal (FLI1) was 1.47 fold enrichment (6-mer frequency, TF over GST control), the binding signal (ELK1) was 1.33 fold enrichment (6-mer frequency, TF over GST control) and the binding signal (GABPA) was 1.39 fold enrichment (6-mer frequency, TF over GST control). For the same sequence, the binding signal (ERG) was 1.26 fold enrichment (6-mer frequency, TF over GST control), the binding signal (ELF1) was 1.38 fold enrichment (6-mer frequency, TF over GST control) and the binding signal (EHF) was 1.52 fold enrichment (6-mer frequency, TF over GST control). The binding signal (SPI1) was 1.45 fold enrichment (6-mer frequency, TF over GST control), the binding signal (SPIB) was 1.27 fold enrichment (6-mer frequency, TF over GST control) and the binding signal (ELK3) was 1.39 fold enrichment (6-mer frequency, TF over GST control). The binding signal (FEV) was 1.29 fold enrichment (6-mer frequency, TF over GST control), the binding signal (ETV5) was 1.41 fold enrichment (6-mer frequency, TF over GST control) and the binding signal (HSF1) was 1.31 fold enrichment (6-mer frequency, TF over GST control). For the same sequence, the binding signal (SPIC) was 1.26 fold enrichment (6-mer frequency, TF over GST control), the binding signal (ELF4) was 1.56 fold enrichment (6-mer frequency, TF over GST control) and the binding signal (ELK4) was 1.39 fold enrichment (6-mer frequency, TF over GST control). The binding signal (ETV2) was 1.34 fold enrichment (6-mer frequency, TF over GST control), the binding signal (ELF3) was 1.52 fold enrichment (6-mer frequency, TF over GST control) and the binding signal (CRX) was 1.13 fold enrichment (6-mer frequency, TF over GST control). For the same sequence, the binding signal (ETV1) was 1.54 fold enrichment (6-mer frequency, TF over GST control).
